“And” between values parts separate entries of the source, which are not always exact repeats. Identical values can stand only once. Results filed as inconclusive are left out. The source made the active and inactive calls. Calls follow the shape of the dose curve; as a rule, active = well fitted curve in the direction sought with a large enough effect; inconclusive = small, poorly fitted or top-dose-only effect, or another doubt; inactive = no such curve, though single readings can be large; an effect the other way counts as inactive or inconclusive.
Tests used:
[1] = target: Cellular tumor antigen p53 (Homo sapiens) (UniProt P04637); assay: Primary qHTS for small molecule compounds that upregulate eGFP-tagged delta133p53alpha (in N-terminal) cells. (AID 2060322); conditions: NCI-H358 eGFP-delta133p53alpha fluorescence, 24 h; activation: active compounds read high;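 also: series mostly up to about 56 µM; 0% = DMSO vehicle and 100% = reference activator; nearly all actives have a fitted effect of over 75% in size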
Chain of Cellular tumor antigen p53 (Homo sapiens) (P04637 whole entry, looked up): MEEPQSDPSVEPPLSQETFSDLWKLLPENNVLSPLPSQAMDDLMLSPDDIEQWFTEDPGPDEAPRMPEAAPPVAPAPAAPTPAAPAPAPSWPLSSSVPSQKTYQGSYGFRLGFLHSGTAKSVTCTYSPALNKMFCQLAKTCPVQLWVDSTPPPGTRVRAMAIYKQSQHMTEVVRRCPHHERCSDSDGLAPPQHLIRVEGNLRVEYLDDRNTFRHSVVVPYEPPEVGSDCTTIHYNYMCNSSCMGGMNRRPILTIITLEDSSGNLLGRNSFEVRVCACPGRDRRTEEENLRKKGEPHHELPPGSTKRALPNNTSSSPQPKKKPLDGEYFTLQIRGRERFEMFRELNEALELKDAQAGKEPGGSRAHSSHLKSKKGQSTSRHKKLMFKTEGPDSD
Outline: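 NCI-H358 cells pre-induced 24 h with 10 ng/ml doxycycline to express N-terminal eGFP-delta133p53alpha, then dosed 24 h at 37C without doxycycline; fixed, Hoechst-stained, GFP intensity by laser scanning cytometry, normalized to DMSO (0%) and 57.5 uM 5-azacytidine (100%).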

[2] = target: Aldehyde dehydrogenase, mitochondrial (Homo sapiens) (UniProt P05091); assay: qHTS for Inhibitors of the Aldehyde Dehydrogenase Family (ALDH2) Primary screen (AID 2061308);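 also: plate controls were vehicle for no effect and reference inhibitor for full effect; nearly all actives have a fitted effect of over 55% in size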
[3] = target: Retinaldehyde dehydrogenase 3 (Homo sapiens) (UniProt P47895); assay: qHTS for Inhibitors of the Aldehyde Dehydrogenase Family (ALDH1A3) Validation screen (AID 2061312); also: % is scaled to controls: 0 for no effect and ±100 for the full control effect; nearly all actives have a fitted effect of over 45% in size
[4] = target: Retinaldehyde dehydrogenase 3 (Homo sapiens) (UniProt P47895); assay: qHTS for Inhibitors of the Aldehyde Dehydrogenase Family (ALDH1A3) Primary screen (AID 2061315);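 also: plate controls were DMSO vehicle for no effect and reference inhibitor for full effect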

COc1cccc(N2CCN(C3=Nc4c(F)cccc4[C@H](CC(=O)O)N3c3cc(C(F)(F)F)ccc3OC)CC2)c1
inactive: activation [1] -5.73% | Potency [2] | Potency [3] | Potency [4]

CNC(C)C(=O)NC(C(=O)N1CCCC1c1nc(C(=O)c2ccc(F)cc2)cs1)C1CCCCC1 (centres undefined)
inactive: activation [1] 17.2% | Potency [2] | Potency [3] | Potency [4]

CCNC(=O)c1noc(-c2cc(Cl)c(O)cc2O)c1-c1ccc(OC)cc1
inactive: activation [1] -6.68% | Potency [2] | Potency [3] | Potency [4]

COc1ccc(-c2cnc3ccc(NCc4ccc(S(N)(=O)=O)cc4)nn23)cc1OC
inactive: activation [1] 5.73% | Potency [2] | Potency [3] | Potency [4]

O=C(c1ccc(F)cc1)C1CCN(CCn2c(=O)nc3n(c2=O)CCCC3)CC1
inactive: activation [1] -6.21% | Potency [2] | Potency [3] | Potency [4]

CCN1C[C@H](C)n2c(c(O)c3c(=O)n(Cc4ccc(F)c(Cl)c4)nc(C(=O)NC)c32)C1=O
inactive: activation [1] -11.2% and 13.4% and -6.68% | Potency [2] | Potency [3] | Potency [4]

O=C1COc2nccc(-c3ccccc3F)c2CN1Cc1cc(C(F)(F)F)cc(C(F)(F)F)c1
inactive: activation [1] -4.77% | Potency [2] | Potency [3] | Potency [4]

FC(F)(F)c1ccccc1-c1cc(C(F)(F)F)c2nc(C3=NOC4(CCCCC4)C3)[nH]c2c1
inactive: activation [1] 15.3% | Potency [2] | Potency [3] | Potency [4]

Cc1cc(CN)cc(C)c1NC(=O)c1ccc(-c2cc(Cl)ccc2Cl)o1
inactive: activation [1] 6.68% | Potency [2] | Potency [3] | Potency [4]

CCOC(=O)N1CCC(NCCNC(=O)c2ccccc2C)CC1
inactive: activation [1] 6.68% | Potency [2] | Potency [3] | Potency [4]

CC(C)(O)c1ccccc1CC[C@@H](SCC1(CC(=O)O)CC1)c1cccc(/C=C/c2ccc3ccc(Cl)cc3n2)c1
inactive: activation [1] -15.3% and -1.91% | Potency [2] | Potency [3] | Potency [4]

O=C(Nc1ccc(-n2nc(C(F)(F)F)cc2C(F)(F)F)cc1)c1ccncc1F
inactive: activation [1] -5.25% | Potency [2] | Potency [3] | Potency [4]

CNC(=O)c1ccc2c(c1)CCO[C@H]2CCN1CCN(c2ccc(OC)cc2)CC1
inactive: activation [1] -25.3% | Potency [2] | Potency [3] | Potency [4]

CC[C@@H](c1ccc(F)c(F)c1)n1c(C(=O)OC)c(-c2ccno2)[nH]c1=S
inactive: activation [1] -6.68% | Potency [2] | Potency [3] | Potency [4]

CS(=O)(=O)c1ccc([C@@H](O)[C@@H](CF)NC(=O)C(Cl)Cl)cc1
inactive: activation [1] -2.82% and -2.86% | Potency [2] | Potency [3] | Potency [4]

CCOc1nc2cccc(C(=O)O)c2n1Cc1ccc(-c2ccccc2-c2noc(=O)[nH]2)cc1
inactive: activation [1] 0.955% | Potency [2] | Potency [3] | Potency [4]

CC(C)(C)C(=O)C(Oc1ccc(Cl)cc1)n1ccnc1 (centres undefined)
inactive: activation [1] -37.9% and -2.39% | Potency [2] | Potency [3] | Potency [4]

CCCCc1nc(Cl)c(CO)n1Cc1ccc(-c2ccccc2-c2nnn[nH]2)cc1
inactive: activation [1] -18.1% | Potency [2] | Potency [3] | Potency [4]

O=S(=O)(Nc1cc(Cl)c(Oc2cnc3ccccc3c2)c(Cl)c1)c1ccc(Cl)cc1Cl
inactive: activation [1] -4.77% | Potency [2] | Potency [3] | Potency [4]

CS(=O)(=O)c1ccccc1N1CCN(c2nc3c(c(=O)[nH]2)CSCC3)CC1
inactive: activation [1] 11.5% | Potency [2] | Potency [3] | Potency [4]

CC(C)[C@@H]1C(=O)N(S(C)(=O)=O)[C@@H]2CCN(C(=O)/C=C/CN3CCCCC3)[C@H]21
inactive: activation [1] 8.11% | Potency [2] | Potency [3] | Potency [4]

COc1ccccc1N1CCN(CC[C@@](C)(C(=O)C2CCCCC2)c2ccccc2)CC1
inactive: activation [1] 8.11% | Potency [2] | Potency [3] | Potency [4]

CCOC(=O)c1sc(NC(=O)[C@H](C(C)C)n2c(=O)[nH]c3ccccc3c2=O)nc1C
inactive: activation [1] 14.3% | Potency [2] | Potency [3] | Potency [4]

O=C(Nc1ccccc1)N1CCN(c2nc(-c3ccccc3)ns2)CC1
inactive: activation [1] -13.8% | Potency [2] | Potency [3] | Potency [4]

CC1CCN(c2cc(NC(=O)c3ccccc3)ncn2)CC1
inactive: activation [1] 22.4% | Potency [2] | Potency [3] | Potency [4]

COC(=O)CCc1ccc(OCC(O)CNC(C)C)cc1 (centres undefined)
inactive: activation [1] 13.4% and 16.7% | Potency [2] | Potency [3] | Potency [4]
